Shown are actives, neighbours in structure and some others; about 10% of the full set was active somewhere.
SARS PLpro yeast-1 = SARS-CoV PLP inhibition in yeast; S. cerevisiae expressing SARS-CoV PLpro, growth rescue; Potency, µM (top dose mostly 32.9 µM), for inactives: at the highest dose activity, positive = growth rescue, hits mostly activators; actives 0.19% (n = 330,000); calls by dose curve; also: potency is read from the fitted curve at half-maximal effect; 0% is about no effect; nearly all actives have a fitted effect of over 55% in size
NS1 inh = influenza NS1 inhibition | Potency, µM (series often up to 46.1 µM), for the others: at the top dose activity, positive = more growth | actives 0.4% (n = 270,000) | AID 2326; calls by dose curve; also: potency is read from the fitted curve at half-maximal effect; actives are rising curves; nearly all actives have a fitted effect of over 50% in size
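Compounds were scored for reversing the slow growth caused by influenza A NS1 in S. cerevisiae, measured by optical density at 600 nm. Assay medium contained 2% galactose at pH 6.0; NS1-free yeast of the same strain were the positive control.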
Pf growth 48h = P. falciparum growth inhibition at 48 hours (one generation); actives 5.9% (n = 310,000); Potency, µM (highest dose often 28.7 µM), without a hit: at the top dose activity change, negative = inhibition, actives largely listed as inhibitors; P. falciparum luciferase growth in erythrocytes, 48 h; AID 504832; also: potency is read from the fitted curve at half-maximal effect; % is scaled to controls: 0 for no effect and ±100 for the full control effect
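Compounds are pin-transferred into medium, infected erythrocytes (2% hematocrit, 0.1% parasitemia final) are added, and plates sit one parasite generation at 37 C in 5% CO2. Detection reagent is then added and luminescence measured.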
Pf growth 96h = inhibits malaria parasite growth, 96 h; P. falciparum luciferase reporter growth, 96 h; actives 6.9% (n = 320,000); Potency, µM (doses to about 28.7 µM), inactives show at the top dose activity change, negative = inhibition, usual class: inhibitors; AID 504834; also: potency is read from the fitted curve at half-maximal effect; % is scaled to controls: 0 for no effect and ±100 for the full control effect
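Parasite growth measured via integrated firefly luciferase reporter in P. falciparum. Infected erythrocytes at 2% hematocrit, 0.05% parasitemia final were treated 96 hours at 37 C under 5% CO2, and luminescence was read.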
SARS PLpro yeast-2 = Validates SARS-CoV PLpro inhibitor hits in yeast; shares compounds with SARS PLpro yeast-1; yeast expressing SARS-CoV PLpro, growth phenotype rescue; calls only; actives 19% (n = 1,000); call rule not given here
* marks the source's active call; other numbers are inactive results; [ ] = another dose, or the depositor's remark. Unless noted, calls follow the shape of the dose curve; as a rule, active = well fitted inhibition curve with a large enough effect; inconclusive = small, poorly fitted or top-dose-only effect, or another doubt; inactive = no such curve, though single readings can be large or run the other way.

For CCOC(=O)c1ccccc1NC(=O)COc1cc(=O)n(CC)c2ccccc12 the results were SARS PLpro yeast-1 -10%, NS1 inh -2% and Pf growth 96h -4%.
C=CCn1c(=O)n(C2OC(CO)C(O)C2O)c2nc(N)[nH]c(=O)c21 (configuration not stated) was read as Pf growth 48h 6% and Pf growth 96h -8%.
For COC(=O)C1=C(C)N(Cc2ccccc2)C(=O)/C1=C\c1ccco1 the results were SARS PLpro yeast-1 -1%, NS1 inh 3%, Pf growth 48h -23% and Pf growth 96h -7%.
Screening Cc1ccc(C(=O)C2CCN(C(=S)NCCCOC(C)C)CC2)cc1 returned SARS PLpro yeast-1 -4%, NS1 inh -18%, Pf growth 48h 4% and Pf growth 96h 0%.
CCn1cc(CN2CCC(C(=O)Nc3cccc(-c4cccc(OC)c4)c3)CC2)c(C)n1 was read as SARS PLpro yeast-1 inconclusive, NS1 inh 8%, Pf growth 48h inconclusive, Pf growth 96h 13% and SARS PLpro yeast-2 inactive.
NC(=S)N/N=C/c1ccccc1 was read as SARS PLpro yeast-1 2.5µM*, NS1 inh 3%, Pf growth 48h 8%, Pf growth 96h inconclusive and SARS PLpro yeast-2 active.
For C[C@H](NC(=O)[C@H](Cc1ccccc1)n1c(=O)[nH]c2ccccc2c1=O)C(=O)N1CCC(C(=O)O)CC1 the results were SARS PLpro yeast-1 2%, NS1 inh 12%, Pf growth 48h -2% and Pf growth 96h inconclusive.
For CCOC(=O)c1ccccc1NC(=O)Cc1ccc(S(=O)(=O)N2CCCC2)s1 the results were SARS PLpro yeast-1 -2%.
NS(=O)(=O)c1ccc2c(c1)oc(=O)c1cc(S(N)(=O)=O)ccc12 was read as SARS PLpro yeast-1 1%, NS1 inh 3%, Pf growth 48h -6% and Pf growth 96h 0%.
Screening O=C(/C=C/c1ccc(F)cc1)NCCc1ccc2c(c1)OCCO2 returned SARS PLpro yeast-1 4µM*, NS1 inh -18%, Pf growth 48h -5%, Pf growth 96h -5% and SARS PLpro yeast-2 inactive.
Screening Cc1ccc(S(=O)(=O)N2CCC[C@H]2C(=O)OCC(=O)N2CCc3ccccc32)cc1 returned SARS PLpro yeast-1 6%.
Nc1ccccc1C(=O)N1CCc2ccccc21 was read as SARS PLpro yeast-1 2%, NS1 inh -10%, Pf growth 48h 29% and Pf growth 96h inconclusive.
C/C(=N\NC(N)=S)C1(C)CCCCC1 was read as SARS PLpro yeast-1 18µM*, NS1 inh 5%, Pf growth 48h inconclusive, Pf growth 96h inconclusive and SARS PLpro yeast-2 active.
`CO[C@@H]1/C=C\O[C@]2(C)Oc3c(C)c(O)c4c(O)c(c(CN5CCN(C)CC5)c(O)c4c3C2=O)NC(=O)/C(C)=C\C=C[C@@H](C)[C@@H](O)[C@H](C)[C@@H](O)C(C)[C@H](OC(C)=O)[C@@H]1C` (some centres not stated) gave NS1 inh -19%.
For Cc1c(NC(=O)COc2ncnc3c(Cl)cc(Cl)cc23)c(=O)n(-c2ccccc2)n1C the results were SARS PLpro yeast-1 inconclusive, NS1 inh -5%, Pf growth 48h 3%, Pf growth 96h 8% and SARS PLpro yeast-2 inactive.
Cn1c(=O)n(C)c2cc(NC(=O)CCl)ccc21 was read as SARS PLpro yeast-1 10µM*, NS1 inh -7%, Pf growth 48h 1.5µM*, Pf growth 96h inconclusive and SARS PLpro yeast-2 active.
Screening CCCCn1c(C)cc2c(c1=O)C1O[C@](c3ccsc3)(Cc3ccccc31)O2 returned SARS PLpro yeast-1 0%[6.58 µM], NS1 inh 14%, Pf growth 48h inconclusive and Pf growth 96h 5%[5.75 µM].
For O=c1c2ccccc2nc(N/N=C/c2c(O)ccc3ccccc23)n1O the results were SARS PLpro yeast-1 13µM*, NS1 inh 22%, Pf growth 48h 0.52µM*, Pf growth 96h 0.47µM* and SARS PLpro yeast-2 active.
`Fc1ccccc1OCCCCCN1CCCC1` gave SARS PLpro yeast-1 2.5µM*, NS1 inh 6%, Pf growth 48h inconclusive, Pf growth 96h -3% and SARS PLpro yeast-2 inactive.
`OC1(c2ccccc2)CNCCc2ccccc21` (configuration not stated) gave SARS PLpro yeast-1 1%, NS1 inh -1%, Pf growth 48h -15%[0.00184 µM] and Pf growth 96h -10%.
`O=C(Cc1cc(=O)[nH]c(=O)[nH]1)N1CCN(C(=O)c2ccco2)CC1` gave SARS PLpro yeast-1 1.8µM*, NS1 inh -8%, Pf growth 48h 27%, Pf growth 96h 43% and SARS PLpro yeast-2 inactive.
Screening COc1ccccc1OCCn1c(=O)sc2ccccc21 returned SARS PLpro yeast-1 -4%, NS1 inh -25%, Pf growth 48h -2% and Pf growth 96h 57%.
Screening O=[N+]([O-])c1cccc(/C=N/Nc2cc(N3CCOCC3)ncn2)c1 returned SARS PLpro yeast-1 0%, NS1 inh 8% and Pf growth 96h inconclusive.
Cc1ccc(S(=O)(=O)NCc2ccccc2)cc1C(=O)NC(C)c1ccc(S(N)(=O)=O)cc1 (configuration not stated) was read as SARS PLpro yeast-1 -6%, Pf growth 48h inconclusive and Pf growth 96h -16%.
Cc1onc(-c2c(Cl)cccc2Cl)c1C(=O)Nc1ccc2c(c1)OCCO2 was read as SARS PLpro yeast-1 1%, NS1 inh -4%, Pf growth 48h inconclusive and Pf growth 96h 76%.
`Cc1c(Cl)cccc1Nc1ncccc1C(=O)O` gave SARS PLpro yeast-1 -11%, NS1 inh -21%, Pf growth 48h 35% and Pf growth 96h 78%.
C/C(=N\NC(=O)CN1CCN(S(=O)(=O)c2ccc(C)cc2)CC1)c1cccnc1 was read as SARS PLpro yeast-1 3.2µM*, NS1 inh -5%, Pf growth 48h 6%, Pf growth 96h 18% and SARS PLpro yeast-2 inactive.
CCC(=O)NC(c1ccccc1OC)c1ccc2cccnc2c1O (configuration not stated) was read as SARS PLpro yeast-1 inconclusive, NS1 inh -10%, Pf growth 48h 4.1µM*, Pf growth 96h -4% and SARS PLpro yeast-2 active.
NC(=O)c1ccc(Oc2ccc(Cl)c3ccccc23)c([N+](=O)[O-])c1 was read as SARS PLpro yeast-1 4.5µM*, NS1 inh 5%, Pf growth 48h 13%, Pf growth 96h 12% and SARS PLpro yeast-2 inconclusive.
`CN(CC(=O)Nc1c(Cl)cccc1Cl)C(=O)c1cc(S(=O)(=O)N(C)C)ccc1N1CCCC1` gave SARS PLpro yeast-1 inconclusive, Pf growth 48h inconclusive, Pf growth 96h inconclusive and SARS PLpro yeast-2 inactive.
For O=C(N/N=C/c1ccccc1OC(F)F)c1cc(-c2ccncc2)nc2ccccc12 the results were SARS PLpro yeast-1 13µM*, Pf growth 48h inconclusive, Pf growth 96h inconclusive and SARS PLpro yeast-2 active.
For Cc1ccc(O)c(C(=O)c2cnc(/N=C(\N)N(C)C)nc2)c1 the results were SARS PLpro yeast-1 6%, NS1 inh 8%, Pf growth 48h 8% and Pf growth 96h 19%.
For CNC(=S)N/N=C(\C)c1ccc2c(c1)OCCO2 the results were SARS PLpro yeast-1 inconclusive, NS1 inh 3%, Pf growth 48h 33%, Pf growth 96h 12% and SARS PLpro yeast-2 active.
O=C(Nc1ccc2ccccc2c1)c1ccc2[nH]c(=O)c(=O)[nH]c2c1 was read as SARS PLpro yeast-1 -1%, NS1 inh 8%, Pf growth 48h -18%[0.00184 µM] and Pf growth 96h -11%.

Source: PubChem (National Center for Advancing Translational Sciences (NCATS))
